Experimental data reported in PubChem BioAssay AID540256 (National Center for Advancing Translational Sciences (NCATS), 2011).
Among all 300,000 compounds or so, about 3,700 (1.2%) were called active. Entries that show only a call come without a potency. About 20% were inconclusive and are not listed. The call rests on the fitted dose curve; tested in HEK293 cells. The full list was thinned out, with actives kept by preference.

experiment: qHTS for Inhibitors of binding or entry into cells for Lassa Virus; conditions: Lassa virus pseudotype entry inhibition, cell reporter; series mostly up to 37.9 µM; further: nearly all actives have a fitted effect of over 50% in size
Potency means the concentration at half of the fitted maximal effect.

Row | SMILES | Potency
1 | c1ccc2c(NC3C4CC5CC(C4)CC3C5)nc(N3CCOCC3)nc2c1 (centres undefined) | inactive
2 | COc1ccc(C(=O)ON=C2c3ccccc3-c3ccccc32)cc1OC | inactive
3 | Oc1cccc(CCc2ccccn2)c1 | inactive
4 | O=c1c2c(nc3nc[nH]n13)CCC2 | inactive
5 | COc1cccc2sc(NNC(=O)c3nc4ccccc4s3)nc12 | inactive
6 | Cc1cc(C)c(C)c(S(=O)(=O)Nc2cccnc2)c1C | inactive
7 | Cc1ccc(SCCC(=O)OCC(=O)Nc2ncc(Cl)cc2Cl)cc1 | inactive
8 | CN(CC(=O)NCC(c1ccccc1)N1CCCC1)S(=O)(=O)c1ccc(Cl)cc1 (centres undefined) | inactive
9 | CC1C(=O)N(Cc2cn(Cc3ccco3)nn2)CCS(=O)(=O)N1Cc1ccc(-c2cccc(CO)c2)cc1 (centres undefined) | inactive
10 | Nc1ncc(-c2cc3ccccc3oc2=O)s1 | inactive
11 | CC(C)CC1(C)NC(=O)N(CC(=O)Nc2ccc3c(c2)OCCO3)C1=O (centres undefined) | inactive
12 | O=C(Nc1ccccc1Cl)O/N=C(/c1ccccc1)c1ccccn1 | inactive
13 | O=c1c(-c2cccc(Cl)c2)c[nH]n1-c1ccccc1 | inactive
14 | CCc1cccc(NC(=O)CN(C)S(=O)(=O)c2ccc3[nH]c4c(c3c2)CCCC4)c1 | inactive
15 | CC(=O)c1ccc(OCCCC(=O)Nc2ccc(C)c(S(=O)(=O)N3CCOCC3)c2)cc1 | inactive
16 | CCN1CCC(N(Cc2ccc(F)cc2)C(=O)Nc2cc(C)ccc2C)CC1 | inactive
17 | COc1ccc(OC)c(NC(=O)c2sc3nc(C)cc(C)c3c2N)c1 | inactive
18 | Cc1ccc(-c2cc(C(=O)NC3CCN(Cc4ccccc4)CC3)c3ccccc3n2)cc1 | inactive
19 | O=C(Cc1ccc([N+](=O)[O-])cc1)NCCc1ccc2c(c1)OCO2 | inactive
20 | CN(c1cccc(NC(=O)Nc2ccc(Cl)cc2)c1)S(C)(=O)=O | inactive
21 | N#Cc1c(NC(=O)CSc2nc3ccccc3c(=O)n2Cc2ccco2)sc2c1CCCC2 | inactive
22 | Cc1c(CCO)c(=O)n(-c2ccccc2)n1S(=O)(=O)c1ccc(F)cc1 | inactive
23 | C/C(=N\NC(=O)c1ccccc1F)c1ccccn1 | 7.08 µM (active)
24 | O=C(Nc1cccc(F)c1)NC1CCCCCCC1 | 12.6 µM (active)
25 | CCOC(=O)c1c(-c2cccc(C)c2)csc1NC(=O)c1c(-c2ccccc2)noc1C | 0.562 µM (active)
26 | CCCCN1C(=O)c2[nH]nc(-c3ccccc3O)c2C1c1cccc(OCc2ccccc2)c1 (centres undefined) | 1.58 µM (active)

Row | SMILES | Potency
27 | CN(c1ccccc1)S(=O)(=O)c1ccc(Cl)c(C(=O)OCC(N)=O)c1 | inactive
28 | O=C(NCc1ccc(F)cc1)c1ccc2nc(N3CCCCC3)sc2c1 | inactive
29 | COc1cccc(CC(=NO)c2cccc(OC)c2)c1 | inactive
30 | Cc1ccccc1CS(=O)(=O)CC1Nc2ccc(C(=O)NCc3ccc(Cl)cc3)cc2NC1=O (centres undefined) | inactive
31 | COc1cccc(N(C(=O)c2snc(C(N)=O)c2N)C(C(=O)NCC2CCCO2)c2c[nH]c3ccccc23)c1 (centres undefined) | 5.62 µM (active)
32 | CC(C)c1cc(N=O)cc(C(C)C)c1O | inactive
33 | Cc1ccc(S(=O)(=O)NC(=O)Nc2nc(-c3ccc(F)c(F)c3)cs2)cc1 | inactive
34 | CCOc1ccc(N/C=C/C(=O)c2ccccc2)cc1 | 7.08 µM (active)
35 | Cc1cc(C)nc(NC(=O)C(C)N2C(=O)c3ccccc3C2=O)n1 (centres undefined) | inactive
36 | Cc1ccc(SCC(=O)N2CCN(c3ccc(F)cc3)CC2)cc1 | inactive
37 | CNN/C(N=Cc1ccc([N+](=O)[O-])s1)=N\S(=O)(=O)c1cc(C)c(Cl)cc1SCc1ccccc1 | inactive
38 | CCc1noc(C)c1C(=O)N1CCCC(N2CCN(c3ccc(F)cc3)CC2)C1 (centres undefined) | inactive
39 | CCn1nnc2cc(C(=O)Nc3ccc(C(=O)OC(C)C)cc3)ccc21 | inactive
40 | CCC(C(=O)Nc1cc(OC)ccc1OC)n1c(=O)c(C(F)(F)F)nc2ccccc21 (centres undefined) | inactive
41 | CCOC(=O)c1c(NC(=O)c2ccc(S(=O)(=O)N(CC)CC)cc2)sc2c1CCCCC2 | inactive
42 | CCOc1cc(C(=O)NCCc2csc3nc(-c4ccc(C)cc4)nn23)cc(OCC)c1OCC | inactive
43 | O=C(Cc1c(Cl)cccc1Cl)NC1CC1 | inactive
44 | Cc1cc(C)c2nc3nc(C)cc(C)c3c(N)c2c1 | 12.6 µM (active)
45 | Cc1cc(C(=O)COc2ccccc2[N+](=O)[O-])c(C)n1-c1cccc(S(=O)(=O)N2CCOCC2)c1 | 6.31 µM (active)
46 | Cc1cc(C)c(C=NNc2nc3c([nH]2)c(=O)n(C)c(=O)n3C)c(C)c1 | inactive
47 | O=C(CN1C(=O)NC2(CCCCC2)C1=O)NCCc1c[nH]c2ccccc12 | inactive
48 | Cc1ccccc1N1CC(C(=O)Nc2nnc(SCCC3OCCO3)s2)CC1=O (centres undefined) | inactive
49 | C=CCN1C(=O)N(Cc2ccccc2)c2ccccc2S1(=O)=O | inactive
50 | Cc1onc(-c2ccccc2Cl)c1C(=O)OCc1nnc(-c2ccccc2)o1 | inactive
51 | CCOc1ccc(C(=O)Nc2ccc3nc4c(c(Nc5ccccc5OC)c3c2)CCCC4)cc1 | 11.2 µM (active)
52 | CCOC(=O)c1ccc(NC(=O)c2ccc(NC(=O)C3CCCO3)cc2)cc1 (centres undefined) | inactive

Row | SMILES | Potency
53 | Cc1cccc(Cn2c(SCCO)nc3c2c(=O)n(C)c(=O)n3C)c1 | inactive
54 | O=C(CSc1nnc(COc2ccc(Cl)cc2)n1Cc1ccco1)N1CCNC1=O | inactive
55 | CC(Nc1nc(N2CCCC2)nc2ccccc12)c1ccccc1 (centres undefined) | 12.6 µM (active)
56 | c1c2c(cc3sc(N4CCCCC4)nc13)OCCO2 | 1.58 µM (active)
57 | Cc1ccc(NC(=O)c2ccc(CSc3ncnc4nc[nH]c34)cc2)c(C)c1 | 17.8 µM (active)
58 | O=C1c2ccccc2C(=O)C1c1ccccc1F | inactive
59 | CN(CC(=O)Nc1cccc(F)c1)C(=O)C1CC(=O)N(CCc2ccccc2)C1 (centres undefined) | inactive
60 | COCC(C)n1c(SCC(=O)NC2CCCCC2C)nc2ccccc2c1=O (centres undefined) | inactive
61 | CCNC(=S)N1CCN(c2ncccn2)CC1 | inactive
62 | CCN(C(=O)CSc1cccc[n+]1[O-])c1ccccc1 | inactive
63 | O=C(NNc1nc(N2CCCC2)nc(N2CCCC2)n1)c1ccccc1 | inactive
64 | CC(=O)Nc1cccc(/C(C)=N/NC(=O)c2ccccc2Cl)c1 | inactive
65 | COc1ccccc1C(=O)Nc1ccc(Nc2ccccc2)cc1 | inactive
66 | Cc1cccc(N(C(=O)Cc2cccs2)C(C(=O)NCc2ccco2)c2ccncc2)c1 (centres undefined) | inactive
67 | CN(C)CCCN(C(=O)c1ccc(S(=O)(=O)N2CCCCCC2)cc1)c1nc2cc3c(cc2s1)OCCO3 | 14.1 µM (active)
68 | CCOc1ccc(S(=O)(=O)Nc2ccc(OC)nc2)cc1 | inactive
69 | CC1=CC(C)(C)Nc2ccc(OC(=O)C(Cc3ccccc3)N3C(=O)C4CCCCC4C3=O)cc21 (centres undefined) | 1.12 µM (active)
70 | CCOc1ccc(N(Cc2ccccc2)C(=O)c2nc(SCC)ncc2Cl)cc1 | inactive
71 | CCOc1ccc(NC(=O)CN(Cc2ccccc2)S(=O)(=O)c2ccc(Cl)cc2)cc1 | inactive
72 | CCOC(=O)N1CCN(C(=O)C(=O)Nc2sc3c(c2C#N)CC(C)(C)OC3)CC1 | inactive
73 | C=CCNC(=O)C1CC2c3ccccc3C1c1ccccc12 (centres undefined) | inactive
74 | OCc1ccc(-c2ccccc2)c(-c2ccccc2)c1 | inactive
75 | COc1cc2cc(C(=O)N/N=C/c3cccc(OC)c3OC)[nH]c2cc1OC | inactive
76 | CC(C)(CNC(=O)c1ccc(Cl)c(S(=O)(=O)N2CCc3ccccc3C2)c1)N1CCOCC1 | 11.2 µM (active)
77 | C=CCN(CC=C)S(=O)(=O)c1ccc(C(=O)Nc2sc3c(c2C(N)=O)CCCCC3)cc1 | inactive
78 | Cc1cccc(N=C2NN=C(c3c[nH]c4ccccc34)CS2)c1 | 14.6 µM (active)

Row | SMILES | Potency
79 | COc1cc(/C=C2\SC(=S)N(Nc3ncc(C(F)(F)F)cc3Cl)C2=O)cc(OC)c1OC | inactive
80 | CN(C)CCCn1c(N)c(C#N)c2nc(C#N)c(C#N)nc21 | 15.8 µM (active)
81 | NC1=NC(c2ccc([N+](=O)[O-])cc2)N(c2ccc(F)cc2)C(N)=N1 (centres undefined) | inactive
82 | Cc1c(C)n(Cc2ccc(Cl)cc2)c2ccc(C(=O)NCCc3ccc(S(N)(=O)=O)cc3)cc12 | inactive
83 | CCCN1CCN(C(=O)CCCNC(=O)c2ccc(Cl)cc2)CC1 | inactive
84 | CCOc1ccc(C(=O)Nc2cc(OC)ccc2OC)cc1 | inactive
85 | COc1ccc(-c2cc(C(=O)n3cnc4ccccc43)c3ccccc3n2)cc1 | inactive
86 | Cc1ccc(S(=O)(=O)Nc2ccc(F)c(S(=O)(=O)N3CCOCC3)c2)cc1 | inactive
87 | NS(=O)(=O)c1ccc(Nc2nc(-c3ccccc3)cs2)cc1 | inactive
88 | Cn1nnc2cc(C(=O)NCCC3=CCCCC3)ccc21 | 8.91 µM (active)
89 | COc1c(Cl)cc(Cl)cc1C(=O)Nc1cccc2cccnc12 | inactive
90 | CC(=O)COc1ccc2c(-c3ccccc3)cc(=O)oc2c1 | inactive
91 | Cc1cccc(C(=O)Nc2ccc(C(=O)N/N=C/c3cccc(C)n3)cc2)c1 | inactive
92 | Cc1ccc(Nc2c(O)nc[nH]c2=O)cc1C | inactive
93 | COc1cccc(NC(=O)C/C(C)=N/NC(=O)C2CCCCC2)c1 | inactive
94 | O=C(Nc1nc2ccc([N+](=O)[O-])cc2s1)c1ccc(S(=O)(=O)N2CCCc3ccccc32)cc1 | 12.6 µM (active)
95 | CCC1(C)Cc2c(sc3[nH]c(=S)n(Cc4ccccc4)c(=O)c23)CO1 (centres undefined) | 5.62 µM (active)
96 | NC(=O)C1CCN(C(=O)c2cccc(NC(=O)c3nsc4ccccc34)c2)CC1 | inactive
97 | CCCCN(CC(=O)Nc1cccc(S(=O)(=O)N2CCCC2)c1)Cc1nc2ccccc2c(=O)[nH]1 | inactive
98 | CCOC(=O)C1CCN(C(=O)C2CCCN(S(=O)(=O)c3ccc(OC)c(Cl)c3)C2)CC1 (centres undefined) | inactive
99 | COc1ccc(C(CNC(=O)c2cc3c(s2)CCCC3)N2CCOCC2)cc1 (centres undefined) | inactive
100 | COc1cc(Cl)c(C)cc1NC(=O)CN1CCCCCC1 | inactive
101 | N#CCN(C(=O)COC(=O)C1CC2CCCC(C1)C2=O)c1ccccc1 (centres undefined) | inactive
102 | Cc1ccc(CSCC(=O)N(C)CC(=O)Nc2ccc(C)cc2)cc1 | inactive
103 | O=C(Cc1ccccc1)Nc1cccc(NC(=O)c2ccccc2)c1 | inactive
104 | Cc1ccc(C(=O)NC2CCC2)cc1-c1ccc(C(=O)NCC2CC2)cc1 | 11.2 µM (active)
